# Bioassay records deposited in PubChem by National Center for Advancing Translational Sciences (NCATS).
# Sfp PPTase inh: Sfp phosphopantetheinyl transferase inhibition; Q9F4F7; Biochemical Sfp PPTase activity, qHTS; Potency, µM, for the others: largest response in the series, negative = inhibition, most hits filed as inhibitors; 310,000 compounds, 3.5% hits;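 also: the enzyme is Sfp with the accession as filed and its product quenches rhodamine fluorescence; 0% = enzyme reaction without inhibitor and -100% = no enzyme wells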
#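 Step 1, compound plus 15 nM Sfp-PPTase, 15 min, room temperature. Step 2, add rhodamine-CoA (5 uM) and BHQ-2-YbbR (12.5 uM). Step 3, read 525/598 nm fluorescence at 0 and 30 min.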
# L3MBTL1 inh: L3MBTL1 (human) inhibition. AlphaScreen L3MBTL1–H3K9me1 peptide binding. Potency, µM (top dose mostly 57.1 µM), for inactives: top-dose activity, negative = inhibition, hits mostly inhibitors. 230,000 compounds, 0.66% hits. Q9Y468. AID 485360; also: % is scaled to controls: 0 for no effect and ±100 for the full control effect; nearly all actives have a fitted effect of over 60% in size
# Target sequence (Q9Y468 whole entry, looked up): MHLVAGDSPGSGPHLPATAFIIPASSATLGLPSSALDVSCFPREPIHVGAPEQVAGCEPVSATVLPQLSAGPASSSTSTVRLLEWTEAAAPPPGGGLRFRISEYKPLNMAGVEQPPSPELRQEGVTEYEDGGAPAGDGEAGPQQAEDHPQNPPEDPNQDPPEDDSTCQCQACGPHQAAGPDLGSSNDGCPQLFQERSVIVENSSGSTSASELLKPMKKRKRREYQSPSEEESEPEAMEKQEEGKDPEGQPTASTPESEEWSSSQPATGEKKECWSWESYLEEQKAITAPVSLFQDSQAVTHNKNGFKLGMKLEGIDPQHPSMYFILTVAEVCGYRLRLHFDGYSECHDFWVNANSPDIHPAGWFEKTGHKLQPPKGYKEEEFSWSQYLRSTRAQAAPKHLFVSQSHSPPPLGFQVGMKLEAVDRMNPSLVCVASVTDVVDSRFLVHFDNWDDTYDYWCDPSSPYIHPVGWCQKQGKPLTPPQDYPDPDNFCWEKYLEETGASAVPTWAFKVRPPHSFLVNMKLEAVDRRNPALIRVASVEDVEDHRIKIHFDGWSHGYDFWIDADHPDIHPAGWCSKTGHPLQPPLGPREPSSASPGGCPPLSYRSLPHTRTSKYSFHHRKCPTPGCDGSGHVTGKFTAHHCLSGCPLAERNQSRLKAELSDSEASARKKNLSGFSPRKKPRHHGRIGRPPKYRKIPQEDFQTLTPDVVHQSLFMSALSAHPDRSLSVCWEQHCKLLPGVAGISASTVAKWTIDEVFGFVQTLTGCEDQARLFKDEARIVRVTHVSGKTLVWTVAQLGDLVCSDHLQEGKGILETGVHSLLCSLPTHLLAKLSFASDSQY
#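 AlphaScreen proximity signal between nickel-chelate acceptor and streptavidin donor beads (final 10 ug/mL) reports binding of 50 nM L3MBTL1 to 75 nM biotin-H3 K9me1 peptide; complex incubated with compounds 30 min at room temperature; cefsulodin titration as control.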
# HP1b binding inh: inhibitors of HP1-beta chromodomain binding to methylated histone tails | 390,000 compounds, 0.56% hits | AlphaScreen HP1-beta / biotin-H3K9me3 peptide binding | P83916 | Potency, µM (top dose mostly 114 µM), inactives show at the top dose activity change, negative = inhibition, hits mostly inhibitors | AID 540317; also: nearly all actives have a fitted effect of over 70% in size
#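 HP1-beta protein (50 nM final) preincubated 30 min at room temperature with biotinylated H3(1-18)K9me3 peptide (50 nM) in PBS pH 7.4, 0.01% Tween-20, then compound added for 30 min. AlphaScreen streptavidin donor/nickel chelate acceptor beads (10 ug/mL final), 30 min dark, luminescence read.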
# G9a inh: blocks human histone lysine methyltransferase G9a | Q96KQ7 | G9a H3K9 monomethylation, AlphaScreen, 2 h | Potency, µM (series often up to 102 µM), for inactives: top-dose activity, negative = inhibition, actives largely listed as inhibitors | 350,000 compounds, 8.8% hits | AID 504332; also: % is scaled to controls: 0 for no effect and ±100 for the full control effect; nearly all actives have a fitted effect of over 75% in size
#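 Chemiluminescent proximity detection of H3K9 monomethylation, read after 10 min bead incubation in the dark. Reaction: 20 nM G9a, 500 nM biotin-H3K9 peptide, 20 uM SAM cofactor, 2 h, room temperature, following 15 min enzyme-compound preincubation.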
# JMJD2A Tudor: inhibitors of human JMJD2A Tudor domain | O75164 | AlphaScreen JMJD2A-Tudor / H3K4me3 peptide binding | Potency, µM (doses to about 114 µM), for the others: top-dose activity change, negative = inhibition, most hits filed as inhibitors | 390,000 compounds, 4.4% hits; also: % is scaled to controls: 0 for no effect and ±100 for the full control effect; nearly all actives have a fitted effect of over 50% in size
# BAZ2B inh: blocks human BAZ2B | AlphaScreen BAZ2B-H3K14Ac peptide displacement | Q9UIF8 | 360,000 compounds, 4.4% hits | Potency, µM (titrated, usually from 114 µM), for inactives: at the highest dose activity change, negative = inhibition, actives largely listed as inhibitors; also: % is scaled to controls: 0 for no effect and ±100 for the full control effect; nearly all actives have a fitted effect of over 60% in size
#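 BAZ2B (50 nM) with biotin-H3(5-23)K14Ac peptide (50 nM) in PBS pH 7.4, 0.01% Tween-20, preformed 30 min, then compound 30 min at room temperature; top concentration 110uM. AlphaScreen streptavidin donor/nickel chelate acceptor beads (10 ug/mL final), 20 min dark, signal read.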
# * hit, by the source's call; ? = inconclusive; · = no result given; [ ] = another dose, or the depositor's remark. Most compounds without a hit are left out; they make up all but 12% or so of the library. Calls follow the shape of the dose curve; as a rule, active = well fitted curve in the direction sought with a large enough effect; inconclusive = small, poorly fitted or top-dose-only effect, or another doubt; inactive = no such curve, though single readings can be large; an effect the other way counts as inactive or inconclusive. Potency is read from the fitted curve at half-maximal effect.
SMILES,Sfp PPTase inh,L3MBTL1 inh,HP1b binding inh,G9a inh,JMJD2A Tudor,BAZ2B inh
O=C(Cc1ccc(Cl)cc1)NC1CCCN(Cc2ccccc2F)C1 (stereo not drawn),5%,3%,53%,11%,2%,-30%
O=S(=O)(CCC(F)=C(F)F)c1nnnn1C1CCCCC1,4%,·,·,·,·,·
Cc1cccc(CNc2nc(-c3ccc(C(=O)N(C)C)cc3)nc3ccccc23)c1,-7%,·,·,·,·,·
CCCS(=O)(=O)N1CCN(Cc2ccco2)CC1,?,-9%,?,14µM*,?,50µM*
COC(=O)c1ccccc1NC(=O)N1CCC(n2c(C)nc3cccnc32)CC1,·,·,12%,8%[59 µM],-9%,-14%
N#Cc1ccccc1CN1C(=O)c2ccccc2Sc2ccc(C(=O)OCc3ccco3)cc21,·,·,6%[57 µM],6%[59 µM],-21%,-11%
O=C(NCc1ccc(S(=O)(=O)Nc2ccccc2Cl)s1)c1ccccc1,0%,-2%,43%,79µM*,-4%,0%
CCc1ccc(NS(=O)(=O)c2ccc3[nH]cc(C(=O)NCCCOC(C)C)c(=O)c3c2)cc1,·,·,-2%,?,-25%,·
CCCN1CCN(S(=O)(=O)c2ccc(-n3cnnn3)cc2)CC1,1%,·,23%,50µM*,3%,-19%
CCOC(=O)c1sc(NC(C)=O)nc1C,56µM*,·,?,?,-13%,1%
COc1ccc2nc(-c3ccc(N)cc3)[nH]c2c1,-12%,-20%,-20%,-44%[59 µM],?,-5%
CCOc1ccc(NC(=O)C2CSC(c3ccncc3)=N2)cc1 (stereo not drawn),-11%,5%,27%,50µM*,-7%,-5%
COc1cc(/C=N/N(C)C)cc(Br)c1O,-10%,-1%,13%,14µM*,-27%,-32%
CCOc1ccccc1Nc1ccc2cc(S(=O)(=O)N3CCCCC3)ccc2n1,·,·,107%,?,49%,34%
Nc1nc(-c2ccc3ccccc3c2)cs1,0%,-28%,-36%,50µM*,-36%,?
CC(C)C(=O)N(c1ccc2oc(=O)sc2c1)S(=O)(=O)c1cccs1,?,-6%,27%,35µM*,-26%,-36%
COC(=O)c1nc(NC(C)=O)n[nH]1,0%,4%,·,16µM*,·,4%
COc1ccccc1NC(=O)CCC(=O)Nc1ccccc1OC,3%,-11%[11.4 µM],15%,6%[59 µM],-3%,8%
Cc1ccc(NCC(=O)c2ccc([N+](=O)[O-])cc2)cc1,20µM*,·,?,8.9µM*,?,?
COc1cc([N+](=O)[O-])ccc1NC(=S)NNC(=O)c1ccc2c(c1)OCO2,-15%,·,?,8.9µM*,50µM*,?
COC(=O)c1ccc(OC)c(Cn2c(=O)n(-c3cccc(Cl)c3)c(=O)c3c4c(sc32)CN(C(C)=O)CC4)c1,·,·,35%,7%[59 µM],-1%,-1%
O=C(CN1C(=O)C2(SCC(=O)N2c2ccc(F)c(F)c2)c2ccccc21)Nc1ccccc1F (stereo not drawn),·,·,29%,-26%[59 µM],-17%,8%[57.1 µM]
Cc1ccccc1C(=O)NC(=S)Nc1ccccc1C(=O)O,?,10%,-20%,20µM*,-10%,-19%
CCOc1ccc(NC(=O)c2cn3c4c(ccc(Cl)c4c2=O)OC(C)C3)cc1 (stereo not drawn),·,·,-7%,-9%[59 µM],-15%,0%
CCCc1cc(C(N)=O)c(NC(=O)c2cc(C)on2)s1,32µM*,·,-3%,?,-20%,-2%
SMILES,Sfp PPTase inh,L3MBTL1 inh,HP1b binding inh,G9a inh,JMJD2A Tudor,BAZ2B inh
CCOc1ccc(NC(=O)CSc2nc(-c3cccs3)cc(C(F)(F)F)c2C#N)cc1,·,·,33%,-1%[59 µM],0%,-1%
O=[N+]([O-])c1ccc(/C=N/Nc2ccc3ccccc3c2)o1,-20%,?,?,10µM*,7.1µM*,8.9µM*
C#CCOCCOCCOCCNc1nc(N2CCN(C(=O)CCCCCCCCCCNC(=O)[C@H](CCCCN)n3cc(C)nn3)CC2)nc(N2CCN(C(=O)CCCCCCCCCCNC(=O)[C@@H]([C@H](C)O)n3cc(C)nn3)CC2)n1,·,-1%,-22%,-4%[2.33 µM],56µM*,-37%
COc1ccc(N2CC(C(=O)Nc3nnc(SCC(=O)c4ccccc4)s3)CC2=O)cc1 (stereo not drawn),28µM*,-10%,11%,13µM*,-16%,-2%
Cc1nc(CN2CCCCC2)c(O)c(=O)[nH]1,·,·,-16%,·,25µM*,·
Nc1nc(SCC(=O)C23CC4CC(CC(C4)C2)C3)n[nH]1,-11%,3%,31%,35µM*,-17%,1%
O=C1C2Sc3[nH]c(=O)sc3C(c3ccccc3)C2C(=O)N1c1ccc(Cl)cc1 (stereo not drawn),-10%,-9%,-4%,36%[0.501 µM],?,?
O=c1c2ccccc2nc(-c2ccc(Cl)cc2Cl)n1O,?,-8%,-2%,9%,-4%[11.4 µM],?
CC(C)c1ccc(NC(=O)c2cc(S(=O)(=O)NCc3ccccc3Cl)ccc2F)cc1,·,·,13%,-3%[59 µM],-27%,3%
CN1CCC(=NNC(=O)C(=O)NCc2ccccc2)CC1,1%,?,17%,40µM*,-9%,-1%
COc1ccccc1-c1nnc(SC/C(O)=C(\C#N)c2nc3ccccc3[nH]2)n1C1CCCCC1,-28%,-9%,?,32µM*,89µM*,-8%
CC(C)CCSc1nc2c(c(=O)n(C)c(=O)n2C)n1Cc1ccccc1Cl,·,·,15%,-2%[59 µM],5%,5%
O=C(O)CCCNc1cc(N2CCC3(CC2)OCCO3)c2noc3c2c1C(=O)c1ccccc1-3,-11%,10µM*,·,?,·,14µM*
Cc1cc(C)c2nc(NC(=O)C3CC(=O)N(Cc4ccco4)C3)sc2c1 (stereo not drawn),0%,·,?,-26%[59 µM],?,40µM*
COc1cc(OC)c2ccc(=O)oc2c1C(CCN1CCCCC1)c1ccc(N(C)C)cc1 (stereo not drawn),-16%,·,-32%,?,35µM*,40µM*
Cc1ccc([N+](=O)[O-])c2c1C(N1CCCC1)C(C)(C)O2 (stereo not drawn),1%,-10%,7%,11µM*,-31%,?
Cc1[nH]c(-c2ccccn2)nc(=S)c1Cl,40µM*,9%,-22%,-112%[59 µM],-34%,-35%
COc1ccc2[nH]c(C(=O)NCCN3CCCCC3)cc2c1,-2%,·,15%,56µM*,-34%,-15%
O=C(NNS(=O)(=O)c1ccccc1[N+](=O)[O-])c1ccc(F)cc1,5%,10%,43%,·,-31%,-3%
O=C(CSc1nc2ccc(Nc3nc(N4CCOCC4)nc(N4CCOCC4)n3)cc2s1)N1CCOCC1,24%,7%,21%,6%[59 µM],-15%,0%
Cc1ccc(C(=O)Oc2cc(-c3ccc4c(c3)OCO4)cc(=O)c3c(C)oc(C)c23)cc1,·,·,8%,?,?,?
COc1ccc(C(CC(=O)Nc2cc(OC)c(OC)c(OC)c2)N2Cc3ccccc3C2=O)cc1 (stereo not drawn),·,·,-11%,-45%[59 µM],-29%,-30%
CC(C)(C)NC(=O)CSc1nc(Cc2ccccc2)nc2ccccc12,16%,1%,36%,3%,-10%,7%
